Assay [1] in a line: qHTS for Inhibitors of the Functional Ribonucleoprotein Complex (vRNP) of Lassa (LASV) Arenavirus: LASV Primary Screen - GLuc reporter signal (AID 1347082; calls by dose curve; tested in HEK293 reporter line; also: nearly all actives have a fitted effect of over 60% in size). In general terms: Quantitative high-throughput screening tests each substance at several concentrations.
Assay [2] is described as follows: qHTS for Inhibitors of the Functional Ribonucleoprotein Complex (vRNP) of Lassa (LASV) Arenavirus: Viability assay - alamar blue signal for LASV Primary Screen (AID 1347083; calls by dose curve; tested in HEK293 reporter line; also: nearly all actives have a fitted effect of over 80% in size).
The nature of assay [3]: qHTS for Inhibitors of the Functional Ribonucleoprotein Complex (vRNP) of Lymphocytic Choriomeningitis Arenaviruses (LCMV): Viability assay - alamar blue signal for LCMV Primary Screen (AID 1347085; calls by dose curve; tested in HEK293 reporter line; also: nearly all actives have a fitted effect of over 80% in size).
For assay [4], the target named is Nucleoprotein (Lymphocytic choriomeningitis virus (strain Armstrong)) (UniProt P09992). Put plainly: qHTS for Inhibitors of the Functional Ribonucleoprotein Complex (vRNP) of Lymphocytic Choriomeningitis Arenaviruses (LCMV): LCMV Primary Screen - GLuc reporter signal (AID 1347086). Also: nearly all actives have a fitted effect of over 70% in size.
Nucleoprotein (Lymphocytic choriomeningitis virus (strain Armstrong)), sequence (P09992 whole entry, looked up): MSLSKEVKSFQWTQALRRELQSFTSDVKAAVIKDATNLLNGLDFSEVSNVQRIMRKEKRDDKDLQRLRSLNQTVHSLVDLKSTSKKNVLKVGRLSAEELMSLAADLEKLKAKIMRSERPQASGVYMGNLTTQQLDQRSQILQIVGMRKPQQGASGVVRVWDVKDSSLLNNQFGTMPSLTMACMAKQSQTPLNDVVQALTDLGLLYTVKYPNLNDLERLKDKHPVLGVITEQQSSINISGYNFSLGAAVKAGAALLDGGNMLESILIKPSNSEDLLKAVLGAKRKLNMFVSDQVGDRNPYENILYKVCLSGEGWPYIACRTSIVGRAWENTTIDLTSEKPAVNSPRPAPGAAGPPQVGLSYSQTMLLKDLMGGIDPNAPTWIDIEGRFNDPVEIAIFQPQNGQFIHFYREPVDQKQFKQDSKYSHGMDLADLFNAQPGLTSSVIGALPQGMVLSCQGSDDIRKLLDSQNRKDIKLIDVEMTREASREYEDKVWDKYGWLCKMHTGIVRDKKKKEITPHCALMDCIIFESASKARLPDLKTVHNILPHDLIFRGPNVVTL

Results filed as inconclusive are left out. Activity calls are given as the source filed them. Unless noted, calls follow the shape of the full dose curve.
Potency is read from the fitted curve at half-maximal effect.

As to `COc1cc(C2OCC3C(c4ccc(OC5OC(CO)C(O)C(O)C5O)c(OC)c4)OCC23)ccc1O` (stereo not given), the Potency result in assay [1], in assay [2], in assay [3] and in assay [4] was “inactive” each time.

Regarding `CCCCCCCCCCCCCCCCCC(=O)NCC(COP(=O)([O-])OCC[N+](C)(C)C)OCC` (stereo not given), the Potency entry in assay [1], in assay [2], in assay [3] and in assay [4] was “inactive” throughout.

Consider `CC1=CC2OC3CC4OC(=O)C=CC=CC(C(C)O)OCC(O)C5(C)OC5C(=O)OCC2(CC1O)C4(C)C31CO1` (stereo not given), for which the Potency result in assay [1], in assay [2], in assay [3] and in assay [4] was “inactive” throughout.

Take `CSCCCN=C=S`: the Potency result in assay [1], in assay [2], in assay [3] and in assay [4] was “inactive” throughout.

In the case of `C[C@H](NCc1ccc2c(c1)nc(NC(=O)c1ccc(-c3cn[nH]c3)s1)n2CCc1ccccc1)C(C)(C)C`, the Potency in assay [1] was 10.9 µM (active); in assay [2], 6.11 µM (active); in assay [3], 12.2 µM (active); in assay [4], 17.2 µM (active).

`C/C(=C/CCC(C)(O)C1CC[C@@]2(C)[C@@H]3CC=C4[C@@H](CC[C@H](O[C@H]5O[C@@H](CO)[C@H](O)[C@@H](O)[C@@H]5O)C4(C)C)[C@]3(C)C(=O)C[C@]12C)CO[C@@H]1O[C@H](CO)[C@@H](O)[C@H](O)[C@H]1O` (stereo not given in full): the Potency result in assay [1], in assay [2], in assay [3] and in assay [4] was “inactive” in each case.

Take `COc1cc(-c2oc3cc(O)cc(O)c3c(=O)c2O[C@@H]2O[C@H](CO)[C@@H](O)[C@H](O)[C@H]2O)cc(OC)c1O`: the Potency result in assay [1], in assay [2], in assay [3] and in assay [4] was “inactive” in each case.

Regarding `CC/C=C/CCO`, the Potency entry in assay [1], in assay [2], in assay [3] and in assay [4] was “inactive” each time.

On to `CCCSSCCC`, for which the Potency entry in assay [1], in assay [2], in assay [3] and in assay [4] was “inactive” each time.

Take `COc1cc2c(c(OC)c1OC)-c1c(cc3c(c1OC)OCO3)CC(C)C(C)C2` (stereo not given): the Potency entry in assay [1], in assay [2], in assay [3] and in assay [4] was “inactive” each time.

Take `NC(=O)c1ncn([C@@H]2O[C@H](CO)[C@@H](O)[C@@H]2O)c1N`: the Potency result in assay [1], in assay [2], in assay [3] and in assay [4] was “inactive” each time.

In the case of `CC(=O)O`, the Potency result in assay [1], in assay [2], in assay [3] and in assay [4] was “inactive” throughout.

With `CCCCCC1CCCC(=O)O1` (stereo not given), the Potency result in assay [1], in assay [2], in assay [3] and in assay [4] was “inactive” in each case.

As to `COc1c(OC)c(O)c2c(=O)cc(-c3c(O)cccc3O)oc2c1OC`, the Potency entry in assay [1], in assay [2], in assay [3] and in assay [4] was “inactive” in each case.

Consider `C/C(=C\COc1c2ccoc2cc2oc(=O)ccc12)CCC(O)C(C)(C)O` (stereo not given), for which the Potency result in assay [1], in assay [2], in assay [3] and in assay [4] was “inactive” in each case.

`CC1=C(C=O)C(C)(C)CCC1`: the Potency entry in assay [1], in assay [2], in assay [3] and in assay [4] was “inactive” each time.

Regarding `CC1=CC[C@H](CC=O)C1(C)C`, the Potency entry in assay [1], in assay [2], in assay [3] and in assay [4] was “inactive” throughout.

On to `O=CCCc1ccccc1`, for which the Potency entry in assay [1], in assay [2], in assay [3] and in assay [4] was “inactive” each time.

Consider `O=CN1CCCCC1`, for which the Potency result in assay [1], in assay [2], in assay [3] and in assay [4] was “inactive” throughout.

Regarding `COc1ccc2c(=O)cc(-c3ccccc3)n(C)c2c1`, the Potency result in assay [1], in assay [2], in assay [3] and in assay [4] was “inactive” throughout.

In the case of `COc1ccc(-c2coc3cc(OC(C)=O)c(OC)cc3c2=O)cc1`, the Potency entry in assay [1], in assay [2], in assay [3] and in assay [4] was “inactive” each time.

In the case of `CC(=O)O[C@]1(C(C)=O)CC[C@@H]2[C@@H]3C[C@H](C)C4=CC(=O)CC[C@]4(C)[C@H]3CC[C@@]21C`, the Potency entry in assay [1], in assay [2], in assay [3] and in assay [4] was “inactive” in each case.

Regarding `CCCc1ccc(OC)cc1`, the Potency result in assay [1], in assay [2], in assay [3] and in assay [4] was “inactive” in each case.

For the compound `C/C=C(/C)C(=O)O[C@@H]1[C@H](OC(=O)C=C(C)C)c2c(ccc3ccc(=O)oc23)OC1(C)C`, the Potency entry in assay [1], in assay [2], in assay [3] and in assay [4] was “inactive” each time.

With `CC(=O)O[C@H]1C[C@@]2(O)[C@@H](OC(=O)c3ccccc3)C3[C@@](C)([C@@H](O)C[C@H]4OC[C@@]34OC(C)=O)[C@@H](O)[C@H](OC(C)=O)C(=C1C)C2(C)C` (stereo not given in full), the Potency entry in assay [1], in assay [2], in assay [3] and in assay [4] was “inactive” in each case.

As to `CCCC(=O)C(C)=O`, the Potency result in assay [1], in assay [2], in assay [3] and in assay [4] was “inactive” each time.

For the compound `CC(C)(COP(=O)(O)OP(=O)(O)OC[C@H]1O[C@@H](n2cnc3c(N)ncnc32)[C@H](O)[C@@H]1OP(=O)(O)O)[C@H](O)C(=O)NCCC(=O)NCCS`, the Potency result in assay [1], in assay [2], in assay [3] and in assay [4] was “inactive” in each case.

In the case of `COC(=O)Nc1ccc(C)c(NC(=O)OC)c1`, the Potency result in assay [1], in assay [2], in assay [3] and in assay [4] was “inactive” in each case.

For `COC(=O)c1cc(O)c(O)c(O)c1`, the Potency entry in assay [1], in assay [2], in assay [3] and in assay [4] was “inactive” in each case.

With `CCCCCCCC1CCC(=O)O1` (stereo not given), the Potency entry in assay [1], in assay [2], in assay [3] and in assay [4] was “inactive” in each case.

The values are drawn from PubChem BioAssay (NCATS).
